Measured potencies and affinities stand elsewhere. A number with no mark means an inactive call. No rule for the calls is given here.
Test: HeLa cell cytotoxicity, dose response, cytotoxicity control, 48 h, plate reader, cherry-picks (AID 504942)
Settings: series mostly up to 38 µM; activity change, negative = toxicity: at the top concentration

Compound | activity change, negative = toxicity
O=C(NCC1CC1)c1cc([N+](=O)[O-])cc([N+](=O)[O-])c1 | 2.77%
N#CCn1c(C2CCCCC2)nc2ccccc2c1=O | 5.78%
O=C1N[C@@H](Cc2ccccc2)[C@@H](c2ccco2)O1 | 4.94%
O=C(NC1CCCCCCC1)c1cccc(Cl)c1 | -9.91%
COc1ccc(CNCc2cccc(Cl)c2)cc1 | 1.45%
N#Cc1cc([N+](=O)[O-])ccc1N1CCCC1 | 0.911%
CSC1=N/C(=C\C=C\c2cccs2)C(=O)S1 | 3.28%
CCOC(=O)c1ccc(-c2ccc(C=O)o2)cc1 | -9.6%
CSc1nnc(-c2ccc([N+](=O)[O-])cc2)o1 | 8.43%
O=[N+]([O-])c1ccc(-c2cccnc2)cc1 | 7.75%
N#Cc1cc(-c2ccccc2)cnc1Cl | 10.2%
N#CC(c1cccc(Cl)c1)c1ncc(C(F)(F)F)cc1Cl (stereo not given) | -0.874%
CCOC(=O)N1CCN(c2ccc(Cl)cc2)CC1 | 8.67%
COC(=O)c1cc(-c2ccc(OC)cc2)on1 | -7.79%
Cc1ccc(S(=O)(=O)NCCC(C)C)cc1[N+](=O)[O-] | -2.78%
N#CC(Sc1ccccn1)c1ccc(Cl)cc1 (stereo not given) | 1.92%
O=[N+]([O-])c1ccc(N2CCCC2)nc1 | -11.1%
Cc1ccc(S(=O)c2ccc(C)cc2)cc1 | 7.24%
O=C1C2C3C=CC(C4CC34)C2C(=O)N1Cc1ccco1 (stereo not given) | -3.39%
COc1ccc(N=C(C)C2=C(O)CSC2=O)cc1 | 5.08%
CCOC(=O)/C=C(\C)Sc1cc(=O)oc2ccccc12 | 26.4%
COC(=O)c1cc(-c2ccc(Br)cc2)on1 | -2.78%
CCCNS(=O)(=O)c1ccc(OC)c(Cl)c1Cl | 1.84%
CCOC(=O)CCCn1ncn2c(cc3occc32)c1=O | 7.49%
N#CC(c1ccc(Cl)nn1)c1ccc(Cl)cc1Cl (stereo not given) | 2.16%
Cc1cc(C)nc(N(C#N)Cc2ccccc2)n1 | 1.81%
N#CC(c1ccc(Cl)cc1)c1ncc(C(F)(F)F)cc1Cl (stereo not given) | -7.56%
COc1ccc(N2CCN(C(=O)c3ccc(Br)o3)CC2)cc1 | 7.9%
Cc1cc(NC(=O)c2c(F)c(F)c(F)c(F)c2F)no1 | 8.16%
COC(=O)c1ccc(NC(=S)N2CCCC2)cc1 | -4.47%
